# Measurements taken from the supplement of paper PMC6555819.
# What was measured:
# Test in all cases: PBM binding z-score (relative to random genomic background probes); higher = stronger binding; sequences stand for … in GC…GCGATTGACAGCGTAGAATGAAGG
# [1] = test system: PPARg:RXRa DBDmut IVT, anti-RXR (DBD mutation: RXRa K156A/R161A, NR concentration 270 nM, RXRa partner concentration 90 nM)
# Outline: (§1)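 Probes were double-stranded and carried 34-nt variable regions with direct-repeat seeds, single-nucleotide variants, half-site ablations and random human genomic background sequences, printed on custom Agilent 4×180K protein-binding microarrays. Arrays were incubated 1 h with ligand-free nuclear receptor dimers in PBS pH 7.4, 2% milk, 0.02% Triton X-100, 1 mM DTT, 0.2 mg/mL BSA and 0.4 mg/ml salmon testes DNA. Antibodies against each partner (one per run) detected binding, and scanned fluorescence was regression-normalized. Binding z-scores use the random background probes as reference.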
# [2] = test system: PPARg:RXRa IVT, anti-PPARg (NR concentration 270 nM, RXRa partner concentration 90 nM)
# Outline: as §1
# [3] = test system: PPARg DBDmut:RXRa IVT, anti-PPARg (DBD mutation: PPARg1 K132A/R137A, NR concentration 270 nM, RXRa partner concentration 90 nM)
# Outline: as §1
# [4] = test system: PPARg DBDmut IVT, anti-PPARg (DBD mutation: PPARg1 K132A/R137A, NR concentration 270 nM)
# Outline: as §1
# [5] = test system: PPARg homodimer (NR concentration 180 nM)
# Outline: as §1
# [6] = test system: PXR:RXRa (NR concentration 270 nM, RXRa partner concentration 90 nM)
# Outline: as §1
# [7] = test system: PXR homodimer (NR concentration 270 nM)
# Outline: as §1
# [8] = test system: RARa:RXR (NR concentration 270 nM, RXRa partner concentration 90 nM)
# Outline: as §1
# [9] = test system: RARa homodimer (NR concentration 270 nM)
# Outline: as §1
# [10] = test system: RARb:RXRa (NR concentration 270 nM, RXRa partner concentration 90 nM)
# Outline: as §1
Sequence,PBM binding z-score [1],PBM binding z-score [2],PBM binding z-score [3],PBM binding z-score [4],PBM binding z-score [5],PBM binding z-score [6],PBM binding z-score [7],PBM binding z-score [8],PBM binding z-score [9],PBM binding z-score [10]
CCGACTGCGGCAAGGTTACCATAACGCACAGCCA,-0.209,-0.134,-0.21,-0.256,0.4,0.562,0.00644,0.946,0.0538,0.845
CCTCGGAGGACAACAGGAGGTCAGATCTGCCAGA,0.382,0.149,-0.732,-1.41,1.21,2.05,0.364,2.18,0.26,2.81
CCTAGTTGGTCTGGAGGTCACACACCGGATATGA,0.138,2.42,-0.0171,0.512,3.95,4.72,1.81,5.16,2.41,3.59
CGAACGAGGGCATGACTTGATAGCAAATGCCGAT,2.69,1.81,-0.27,-0.449,-0.43,0.219,-0.361,0.614,-0.682,2.01
TAGCCTAGGTCATTGGGCGAGTATAGTACGCATC,1.88,3.05,0.311,-0.0966,1.15,1.59,-0.283,2.09,-0.259,3.69
CGTCAAAGTTCAACGTAACGTAACAGAAAGCAGC,0.266,1.76,0.727,1.04,2.48,4.4,2.41,3.07,1.3,5.18
CCTAGCACGCCAATCTGGGTCACTCAAGGCTTGA,3.75,4.76,-0.107,-0.39,0.751,0.751,-0.246,1.13,0.0845,1.06
CGAACTAGTTCATCCAGGACAGTGAATACATTGA,1.33,0.831,0.796,0.456,0.323,1.64,2.98,1.06,0.65,1.53
ACAGACATGTGATGAAGGTAACTCAGGCTATCAT,-0.334,0.139,0.595,0.868,-0.0569,-0.448,-0.319,-0.161,-0.142,-0.338
TCAGACAGGTGAAGGTAACTTAGGTACGCAGTCG,2.71,1.37,0.399,0.159,1.08,0.989,0.206,1.27,0.365,1.15
CCTAGTCGGTCAGGAGGTCACACACCGGATATGA,2.85,4.85,0.312,0.324,4.25,4.34,1.2,5.23,2.27,4.25
CAAACTAGGTCAAGGTCAAAGTCGGTTTGTGCCA,8.86,8.63,3.11,0.796,3.64,5.25,2.25,5.33,2.13,5.19
ACTAGTTGGTCAGCTGAGGTCACCCACAATTCGG,1.12,2.73,0.761,0.737,3.43,5.45,1.71,4.87,1.52,3.58
CGAACTAGGTCATTGACAGAACAGTGAATAGTAA,7.82,8.32,1.7,2.64,1.37,1.39,-0.216,1.99,0.356,3.56
CCTGCTAGCTCATGGTCAGCTAATCTACAGTATG,0.183,-0.609,-0.471,-0.109,-0.356,-0.641,-0.376,-0.681,-0.182,-0.0065
TTTAGTTGGTCACGGAGGTCACACACGACGGGTA,3.69,5.36,1.78,1.9,3.37,4.93,1.92,4.96,2.05,4.08
CAGCCTAGGTCACGGCCAGTATAGGAGGAACGTT,3.65,4.36,0.0261,-0.166,1.71,2.34,-0.132,3.45,0.239,4.6
CCTTACGGGTCACTGACAGGTTATACCATTTGGA,3.69,3.72,0.775,0.106,2.46,3.75,0.348,4.53,1.11,4.14
CTTCCAAGGTCAGAGAGGTCAGTGAATGCCGAGT,2.81,3.44,-0.247,0.0425,3.75,5.75,11.5,4.71,1.5,5.27
TCTAGCAGGCCAGACGGTCACTCAAGAGGTACGG,0.883,0.0624,-0.226,-0.934,-0.417,-0.727,-0.716,-0.457,-0.452,1.04
ATACCAAGGTGATCGTGAGGTCGTTGCTACTAAC,0.566,1.52,0.602,0.38,0.741,3.18,1.05,1.91,0.0838,1.5
GGAACTAGGGCATTCGAGTTGATAGCATGGCGAT,7.47,7.05,0.246,1.27,0.796,1.44,-0.109,0.587,-0.515,0.965
ACTAGCAGGCCAAGGGTCACTCAAGATTAGTCCG,0.983,4.06,-0.0619,-0.0525,2.65,3.21,-0.112,3.84,0.215,3.41
GCTATTAATTGAAAGGGCAACCGAATGATTCTCG,0.162,0.122,-0.051,-0.0832,1.66,0.52,1.04,0.517,2.31,2.02
CAAACTAGGTCACCGGAAGGTCAAAGACCGCATG,8.27,8.78,2.33,1.54,7.7,5.6,1.46,7.13,2.64,5.2

Sequence,PBM binding z-score [1],PBM binding z-score [2],PBM binding z-score [3],PBM binding z-score [4],PBM binding z-score [5],PBM binding z-score [6],PBM binding z-score [7],PBM binding z-score [8],PBM binding z-score [9],PBM binding z-score [10]
CCTAGCAGGCCAGGGTCACTCATGCATTTCGCTT,-0.158,1.27,-1.04,-1.56,0.688,2.19,-0.121,2.67,-0.129,2.38
TAGCCTATGTCATGGGCCAGTATACCACGCGAAC,-0.759,0.165,-0.733,0.201,-0.377,-0.487,-0.151,0.249,-0.171,0.192
TCGAGTAGGTTAGTCGGGGCATTGAGCCAACATA,2.07,2.19,-0.804,-1.03,-0.25,-0.121,-0.392,0.186,-0.979,0.355
TCTAGTTGGTCAAAGGTCACATACTCGAAATGCG,3.45,6.25,1.46,1.64,5.02,5.59,1.83,7.12,3.51,4.83
CCTATTAGTTGACCATAAGGGCAATCGAAGCTCG,0.549,0.361,0.362,0.72,1.56,0.609,0.878,0.531,2.18,1.38
CCTACTGGGGCATCAGGTCATTGATATCAACGTT,5.37,6.32,1.29,0.377,2.41,1.8,0.7,2.41,0.207,2.36
TAGTCTAGGTCATGCGGGCCAGTATAGTGTCGGC,5.79,6.05,2.08,2.16,1.27,1.58,0.355,2.07,0.351,3.85
CTACCAAGGTGACCAAGGTCGTTGATTACTATTC,1.56,2.32,-0.302,-0.385,0.966,2.3,1.04,2.16,-0.214,1.65
ATCTCTAGGTAAAGATAGTTCAGTCAATGCAAAT,2.07,1.73,0.964,1,0.843,1.05,0.38,0.522,0.556,0.692
TCATTTAGGTAAAGGTGAAAGTCGAACGATATGA,3.05,3.75,1.29,2.17,1.2,1.35,0.193,1.92,1.42,2.05
CCTAGCAAGCCAGGGTCACTCAAGCATTTCGCTT,-0.127,0.222,-0.962,-1.46,0.888,2.78,0.054,3.42,-0.000742,2.41
TCTCGGAGGACCCGAAGGTCAGAGCTTTCCAGAG,0.809,-0.16,-1.17,-1.31,0.165,1.42,-0.264,1.89,-0.281,2.35
ATCTCTAGGTAAGACTCAGTACAGTGAAGAACGC,1.66,1.18,0.455,1.12,1.13,-0.0434,0.717,0.344,1.32,0.147
CGCACGAGGGCATGAGTTGATAGCAAATGCCGAT,1.88,1.02,-0.109,-0.507,0.288,0.438,-0.109,0.296,-0.714,2.09
GCTTGAAGATCAAGGTTAAGAAAGACTAAGCTAA,-0.184,-0.042,0.0638,-0.723,-0.0355,0.112,-0.655,0.675,-0.598,0.778
ACAGACAGGTAAGTGAAGGTAACTCAGCTGGACG,-0.107,0.305,0.744,-0.0686,-0.111,-0.306,0.283,-0.575,0.213,0.109
CCTATTGGTTGACCATAAGGGCAACCGAAGCTCG,-1.11,0.135,-0.489,-1.22,0.0166,0.326,-0.293,0.774,-0.166,1.26
TCTATTATTTGATTAGGGCAACCGAAACAGCGGA,2.19,1.39,2.04,2.12,2.2,0.756,2.04,1.17,3.39,0.93
GCTTGTAGATCAAGTTTAAGAAAGACTAAGCTAA,0.956,0.313,0.0425,0.223,-0.136,0.206,0.211,0.203,-0.548,-0.0982
CCTAGCAGGGCAATCTGGGTCACTCAAGGCTTGA,4.48,5.72,-0.465,-0.641,0.648,1.65,-0.451,1.89,-0.799,2.06
TCTTTTAGATCAATAGAGGTTAAGAAAGTGCGCT,1.67,1.53,1.94,1.81,0.69,3.35,0.207,2.08,-0.186,1.23
TCTATTAGTTGATTAGGACAACCGAAACAGCGGA,2.5,0.979,0.853,1.57,1.65,0.749,0.881,0.862,2.34,0.68
GCTTACGGGTCGAAGGTTATAGCATGAATAGAAT,0.529,2.66,0.973,0.687,1.39,2.65,-0.142,3.79,-0.0107,1.49
ACTTACGGGTCAACCAGGTTATAGCACGCGTATA,3.23,4.21,2.29,2.39,4.29,4.77,1.62,5.34,1.57,4.17
